Data: PubChem BioAssay AID1159580 (chemical genetic matrix, 2015)
Screen size: about 5,500 compounds; about 2,000 (36%) were called active. Another 18% or so got no clear call; they are omitted. Cut-off read from the data, not from the text of the source: active = normalized growth mostly below about 0.91 (no sharp cut-off); inconclusive = no clear call, values can overlap the other calls; inactive = mostly above about 0.92. This is one part of the list.

Assay: chemical genetic growth profiling, strain panel (AID 1159580);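 note: tested at 20 µM; growth read once vehicle control cultures reached saturation at 30 °C; 1 = growth at the plate median or of vehicle wells; lower values mean less growth of the strain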
Conditions: growth OD
[1] = S. cerevisiae deletion strains, locus YDL101C, strain DUN1, active compounds read low
[2] = S. cerevisiae deletion strains, locus YHR030C, strain SLT2, active compounds read low
[3] = S. cerevisiae deletion strains, locus YAL013W, strain DEP1, active compounds read low
[4] = S. cerevisiae deletion strains, locus YBR229C, strain ROT2, active compounds read low
[5] = S. cerevisiae deletion strains, locus YCL061C, strain MRC1, active compounds read low
[6] = S. cerevisiae deletion strains, locus YDL134C, strain PPH21, active compounds read low
[7] = S. cerevisiae deletion strains, locus YDR150W, strain NUM1, active compounds read low
[8] = S. cerevisiae deletion strains, locus YEL061C, strain CIN8, active compounds read low
[9] = S. cerevisiae deletion strains, locus YGR078C, strain PAC10, active compounds read low
[10] = S. cerevisiae deletion strains, locus YGR229C, strain SMI1, active compounds read low
[11] = S. cerevisiae deletion strains, locus YHR087W, strain rtc3, active compounds read low
[12] = S. cerevisiae deletion strains, locus YJL187C, strain SWE1, active compounds read low
[13] = S. cerevisiae deletion strains, locus YJR043C, strain POL32, active compounds read low
[14] = S. cerevisiae deletion strains, locus YJR075W, strain HOC1, active compounds read low
[15] = S. cerevisiae deletion strains, locus YLR039C, strain RIC1, active compounds read low
[16] = S. cerevisiae deletion strains, locus YLR058C, strain SHM2 (second series), active compounds read low
[17] = S. cerevisiae deletion strains, locus YLR085C, strain ARP6, active compounds read low
[18] = S. cerevisiae deletion strains, locus YLR262C, strain YPT6, active compounds read low
[19] = S. cerevisiae deletion strains, locus YML094W, strain GIM5, active compounds read low
[20] = S. cerevisiae deletion strains, locus YMR219W, strain ESC1, active compounds read low
[21] = S. cerevisiae deletion strains, locus YNL153C, strain GIM3, active compounds read low
[22] = S. cerevisiae deletion strains, locus YNL298W, strain CLA4 (second series), active compounds read low
[23] = S. cerevisiae deletion strains, locus YNL322C, strain KRE1, active compounds read low
[24] = S. cerevisiae deletion strains, locus YNR030W, strain Alg12, active compounds read low
[25] = S. cerevisiae deletion strains, locus YPL055C, strain LGE1, active compounds read low
[26] = S. cerevisiae deletion strains, locus YPL241C, strain CIN2, active compounds read low
[27] = S. cerevisiae deletion strains, locus YPR135W, strain CTF4, active compounds read low
[28] = S. cerevisiae deletion strains, locus YMR307W, strain GAS1, active compounds read low

Measured: normalized growth

COCCOc1ccccc1NC(=S)SCCSC(=S)Nc1ccccc1OCCOC
inactive: S. cerevisiae deletion strains, locus YAR019C, strain CDC15, active compounds read low 0.988 | S. cerevisiae deletion strains, locus YBL105C, strain PKC1, active compounds read low 0.978 | S. cerevisiae deletion strains, locus YBR135W, strain CKS1, active compounds read low 0.978 | S. cerevisiae deletion strains, locus YBR136W, strain MEC1, active compounds read low 0.977 | S. cerevisiae deletion strains, locus YBR160W, strain CDC28, active compounds read low 0.979 | S. cerevisiae deletion strains, locus YDL017W, strain CDC7, active compounds read low 0.98 | S. cerevisiae deletion strains, locus YDL028C, strain MPS1, active compounds read low 0.98 | [1] 0.973 | S. cerevisiae deletion strains, locus YDL108W, strain KIN28, active compounds read low 0.97 | S. cerevisiae deletion strains, locus YDL132W, strain cdc53, active compounds read low 0.976 | S. cerevisiae deletion strains, locus YDL214C, strain PRR2, active compounds read low 0.911 | S. cerevisiae deletion strains, locus YDR052C, strain DBF4, active compounds read low 0.981 | S. cerevisiae deletion strains, locus YDR054C, strain cdc34, active compounds read low 0.976 | S. cerevisiae deletion strains, locus YDR226W, strain ADK1, active compounds read low 0.969 | S. cerevisiae deletion strains, locus YDR477W, strain SNF1, active compounds read low 0.955 | S. cerevisiae deletion strains, locus YER123W, strain YCK3, active compounds read low 0.883 | S. cerevisiae deletion strains, locus YER133W, strain GLC7, active compounds read low 0.938 | S. cerevisiae deletion strains, locus YFL009W, strain cdc4, active compounds read low 0.976 | S. cerevisiae deletion strains, locus YFL029C, strain CAK1, active compounds read low 0.981 | S. cerevisiae deletion strains, locus YFR003C, strain YPI1, active compounds read low 0.977 | S. cerevisiae deletion strains, locus YFR019W, strain FAB1, active compounds read low 0.945 | S. cerevisiae deletion strains, locus YFR028C, strain CDC14, active compounds read low 0.988 | S. cerevisiae deletion strains, locus YGR040W, strain KSS1, active compounds read low 0.938 | S. cerevisiae deletion strains, locus YGR052W, strain FMP48, active compounds read low 1 | S. cerevisiae deletion strains, locus YGR092W, strain DBF2, active compounds read low 0.933 | [2] 1.15 | S. cerevisiae deletion strains, locus YHR079C, strain IRE1, active compounds read low 1.03 | S. cerevisiae deletion strains, locus YHR082C, strain KSP1, active compounds read low 1.01 | S. cerevisiae deletion strains, locus YHR205W, strain SCH9, active compounds read low 0.936 | S. cerevisiae deletion strains, locus YIL147C, strain SLN1, active compounds read low 0.97 | S. cerevisiae deletion strains, locus YJL095W, strain BCK1, active compounds read low 1.03 | S. cerevisiae deletion strains, locus YJL128C, strain PBS2, active compounds read low 0.941 | S. cerevisiae deletion strains, locus YJL157C, strain FAR1, active compounds read low 0.924 | S. cerevisiae deletion strains, locus YJR016C, strain ILV3, active compounds read low 0.987 | S. cerevisiae deletion strains, locus YJR066W, strain TOR1 (second series), active compounds read low 0.899 | S. cerevisiae deletion strains, locus YJR066W, strain TOR1, active compounds read low 1.03 | S. cerevisiae deletion strains, locus YKL048C, strain ELM1, active compounds read low 0.944 | S. cerevisiae deletion strains, locus YKL067W, strain YNK1, active compounds read low 0.937 | S. cerevisiae deletion strains, locus YKL101W, strain HSL1, active compounds read low 0.931 | S. cerevisiae deletion strains, locus YKL193C, strain SDS22, active compounds read low 0.985 | S. cerevisiae deletion strains, locus YKL203C, strain TOR2, active compounds read low 1.02 | S. cerevisiae deletion strains, locus YLR113W, strain HOG1, active compounds read low 0.931 | S. cerevisiae deletion strains, locus YLR133W, strain CKI1, active compounds read low 0.947 | S. cerevisiae deletion strains, locus YLR403W, strain SFP1, active compounds read low 0.944 | S. cerevisiae deletion strains, locus YML070W, strain DAK1, active compounds read low 0.902 | S. cerevisiae deletion strains, locus YMR001C, strain CDC5, active compounds read low 0.981 | S. cerevisiae deletion strains, locus YMR205C, strain PFK2 (second series), active compounds read low 0.939 | S. cerevisiae deletion strains, locus YMR277W, strain FCP1, active compounds read low 0.984 | S. cerevisiae deletion strains, locus YNL006W, strain LST8, active compounds read low 0.983 | S. cerevisiae deletion strains, locus YNL020C, strain ARK1, active compounds read low 0.931 | S. cerevisiae deletion strains, locus YNL161W, strain CBK1, active compounds read low 0.984 | S. cerevisiae deletion strains, locus YNL183C, strain NPR1, active compounds read low 1.01 | S. cerevisiae deletion strains, locus YNL207W, strain RIO2, active compounds read low 0.993 | S. cerevisiae deletion strains, locus YNL222W, strain SSU72, active compounds read low 0.972 | S. cerevisiae deletion strains, locus YNL307C, strain MCK1 (second series), active compounds read low 0.946 | S. cerevisiae deletion strains, locus YOL078W, strain AVO1, active compounds read low 0.98 | S. cerevisiae deletion strains, locus YOL136C, strain PFK27, active compounds read low 0.918 | S. cerevisiae deletion strains, locus YOR061W, strain CKA2, active compounds read low 0.92 | S. cerevisiae deletion strains, locus YOR119C, strain RIO1, active compounds read low 0.991 | S. cerevisiae deletion strains, locus YOR231W, strain MKK1, active compounds read low 1 | S. cerevisiae deletion strains, locus YOR329C, strain SCD5, active compounds read low 0.981 | S. cerevisiae deletion strains, locus YPL031C, strain PHO85, active compounds read low 0.949 | S. cerevisiae deletion strains, locus YPL153C, strain RAD53, active compounds read low 0.928 | S. cerevisiae deletion strains, locus YPL204W, strain HRR25, active compounds read low 0.945 | S. cerevisiae deletion strains, locus YPL209C, strain IPL1, active compounds read low 0.978 | S. cerevisiae deletion strains, locus YPL256C, strain CLN2, active compounds read low 0.991 | S. cerevisiae deletion strains, locus YPR025C, strain CCL1, active compounds read low 0.982 | S. cerevisiae deletion strains, locus YPR106W, strain ISR1, active compounds read low 0.98 | S. cerevisiae deletion strains, locus YPR111W, strain DBF20, active compounds read low 0.977 | S. cerevisiae deletion strains, strain NNK1, active compounds read low 0.981 | S. cerevisiae deletion strains, strain TSCII, active compounds read low 0.99

CCOC(=O)c1c(-c2ccc(F)cc2)csc1N
active: [3] 0.879 | [4] 0.905 | [5] 0.889 | [6] 0.887 | [8] 0.746 | [10] 0.928 | [2] 0.175 | [11] 0.858 | [12] 0.903 | [14] 0.86 | [15] 0.437 | [16] 0.897 | [17] 0.508 | [18] 0.438 | [19] 0.798 | [20] 0.93 | [22] 0.782 | [24] 0.842 | S. cerevisiae deletion strains, locus YOL006C, strain TOP1, active compounds read low 0.479 | [25] 0.754 | [26] 0.807 | [27] 0.435 | S. cerevisiae strains, strain wild type, active compounds read low 0.82
inactive: [1] 0.986 | [7] 0.986 | [9] 0.93 | [13] 0.957 | [21] 0.941 | [23] 0.95

CCOC(=O)Nc1ccc(NCc2ccc(F)cc2)nc1N
inactive: [3] 1.02 | S. cerevisiae deletion strains, locus YAL040C, strain CLN3, active compounds read low 1.01 | S. cerevisiae deletion strains, locus YCL061C, strain MRC1 (second series), active compounds read low 1 | [7] 0.991 | S. cerevisiae deletion strains, locus YDR363W, strain ESC2, active compounds read low 1.02 | S. cerevisiae deletion strains, locus YER002W, strain NOP16, active compounds read low 1 | [10] 1.07 | [14] 1.01 | [28] 0.994 | S. cerevisiae deletion strains, locus YNL128W, strain TEP1, active compounds read low 0.993 | S. cerevisiae deletion strains, locus YNL175C, strain NOP13, active compounds read low 1.01 | S. cerevisiae deletion strains, locus YNL197C, strain WHI3, active compounds read low 1.01 | S. cerevisiae deletion strains, locus YNL224C, strain SQS1, active compounds read low 1.04 | [23] 1.01 | S. cerevisiae deletion strains, locus YOR083W, strain WHI5 (second series), active compounds read low 1.03 | [25] 1.02

CCOC(=O)c1c(C)csc1N
inactive: [3] 0.99 | [4] 0.999 | [5] 0.996 | [1] 0.998 | [6] 1.01 | [7] 1.01 | [8] 0.987 | [9] 0.983 | [2] 0.98 | [11] 1.01 | [12] 1 | [13] 1.01 | [14] 0.997 | [15] 1 | [16] 1.01 | [17] 0.983 | [18] 1.02 | [19] 0.984 | [20] 1.01 | S. cerevisiae deletion strains, locus YMR263W, strain SAP30, active compounds read low 1.02 | [28] 0.9 | [21] 1 | [22] 0.967 | [23] 0.993 | [24] 0.984 | [25] 1.03 | [26] 0.972 | [27] 1.02
